# Screening data: PubChem, The Scripps Research Institute Molecular Screening Center
# Sampled rows, rich in hits. Any-hit rate of the full collection: about 0.84%.
# SRC3 inh: SRC3 coactivator transcriptional activity inhibitors, primary screen, cell-based, luminescence; 360,000 compounds, 0.17% hits; Nuclear receptor coactivator 3 (Homo sapiens), Q9Y6Q9; inhibition, % at 3.6 µM; HEK293 GAL4-SRC3 luciferase reporter;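 active = inhibition above a per-campaign cutoff, the mean of all compounds plus 3 SD, cut at about 60% in these data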;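 also: higher means less SRC3-driven luciferase light from the GAL4 reporter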
# Target sequence (Q9Y6Q9 whole entry, looked up, the tested form may be a part): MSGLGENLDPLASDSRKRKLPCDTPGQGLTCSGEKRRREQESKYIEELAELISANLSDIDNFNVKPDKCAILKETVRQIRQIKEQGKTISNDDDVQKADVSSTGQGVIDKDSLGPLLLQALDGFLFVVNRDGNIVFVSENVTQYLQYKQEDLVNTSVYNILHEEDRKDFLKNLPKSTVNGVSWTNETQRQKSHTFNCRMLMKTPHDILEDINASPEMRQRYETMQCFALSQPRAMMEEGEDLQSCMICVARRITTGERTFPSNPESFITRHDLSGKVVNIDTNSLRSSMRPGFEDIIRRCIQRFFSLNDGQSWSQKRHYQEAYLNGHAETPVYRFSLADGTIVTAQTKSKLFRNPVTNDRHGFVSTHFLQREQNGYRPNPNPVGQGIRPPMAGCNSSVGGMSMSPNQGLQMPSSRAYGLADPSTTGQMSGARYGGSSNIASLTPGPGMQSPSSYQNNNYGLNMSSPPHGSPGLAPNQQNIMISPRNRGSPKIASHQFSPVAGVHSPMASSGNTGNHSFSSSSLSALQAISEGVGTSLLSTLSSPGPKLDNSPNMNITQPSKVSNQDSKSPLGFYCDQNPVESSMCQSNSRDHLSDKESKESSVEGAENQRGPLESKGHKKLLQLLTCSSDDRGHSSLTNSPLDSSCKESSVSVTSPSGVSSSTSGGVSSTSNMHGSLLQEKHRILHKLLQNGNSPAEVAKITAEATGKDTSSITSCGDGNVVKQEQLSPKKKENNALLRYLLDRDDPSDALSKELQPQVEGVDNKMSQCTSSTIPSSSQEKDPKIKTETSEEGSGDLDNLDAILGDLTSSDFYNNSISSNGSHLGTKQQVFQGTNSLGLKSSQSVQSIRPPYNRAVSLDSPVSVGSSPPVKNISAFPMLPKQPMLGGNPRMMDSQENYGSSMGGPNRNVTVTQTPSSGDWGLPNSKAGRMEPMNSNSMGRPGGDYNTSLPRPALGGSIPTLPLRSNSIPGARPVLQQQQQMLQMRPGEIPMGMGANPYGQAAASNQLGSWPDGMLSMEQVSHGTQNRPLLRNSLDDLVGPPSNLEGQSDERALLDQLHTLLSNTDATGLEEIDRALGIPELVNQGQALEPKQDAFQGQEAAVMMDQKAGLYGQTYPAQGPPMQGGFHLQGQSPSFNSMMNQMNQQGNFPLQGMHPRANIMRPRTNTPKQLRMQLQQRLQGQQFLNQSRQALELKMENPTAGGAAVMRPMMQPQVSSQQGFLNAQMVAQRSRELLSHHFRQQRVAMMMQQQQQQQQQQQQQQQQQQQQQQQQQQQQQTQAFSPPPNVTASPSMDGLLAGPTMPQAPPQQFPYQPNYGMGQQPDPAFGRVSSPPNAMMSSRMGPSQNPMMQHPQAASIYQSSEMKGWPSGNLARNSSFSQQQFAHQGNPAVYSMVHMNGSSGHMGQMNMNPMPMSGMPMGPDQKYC
# NR5A2 inv ag: LRH-1 (NR5A2) inverse agonists, primary screen, cell-based, luminescence, HEK293T, StAR-luciferase reporter. Nuclear receptor subfamily 5 group A member 2 (Homo sapiens), O00482. LRH-1 transfected, 24 h. inhibition, % at 3.6 µM. 360,000 compounds, 0.13% hits. AID 602396, 2012;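 active = inhibition above the mean inhibition of all tested compounds plus 3 SD, cut at about 73% in these data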
# NR2F2 inh: NR2F2 transcriptional activity inhibitors, primary screen, cell-based, luciferase reporter, HEK293T, luminescence | 370,000 compounds, 0.7% hits | inhibition, % at 8.6 µM | COUP transcription factor 2 (Homo sapiens), P24468 | HEK293T NGFI-A luciferase reporter;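 active = inhibition above a per-plate cutoff, mean inhibition of test wells between control levels plus 3 SD, cut at about 38% in these data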;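 also: cells cotransfected with COUP-TFII expression vector driving the NGFI-A reporter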
# SRC2 inh: inhibition of GAL4-SRC2 driven luciferase reporter, primary screen, SRC2 inhibitor project, cell-based, luminescence. inhibition, % at 9 µM. 370,000 compounds, 0.17% hits. Nuclear receptor coactivator 2 (Homo sapiens), Q15596. HEK293 GAL4-SRC2 luciferase reporter;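 active = inhibition above the mean inhibition of all tested compounds plus 3 SD, set per campaign, cut at about 52% in these data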
# NCOA1 inh: SRC1 coactivator transcriptional activity inhibitors, primary screen, cell-based, luminescence. Nuclear receptor coactivator 1 (Homo sapiens), Q15788. HEK293 GAL4-SRC1 luciferase reporter. inhibition, % at 3.6 µM. 360,000 compounds, 0.12% hits;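 active = inhibition above the campaign mean plus 3 SD, with each screening campaign given its own cutoff, cut at about 60% in these data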
# Hits are given with their value; 0 = inactive; - = no result shown; ! = not confirmed by another sample.
SMILES,SRC3 inh,NR5A2 inv ag,NR2F2 inh,SRC2 inh,NCOA1 inh
CN(Cc1cnc2nc(N)nc(N)c2n1)c1ccc(C(=O)N[C@@H](CCC(=O)O)C(=O)O)cc1,0,0,0,0,68!
COC(=O)C1=C(C)N(Cc2ccc(Br)cc2)C(=S)NC1c1cccc(Br)c1 (centres undefined),-,-,0,0,-
O=C1C=CC(=O)C(CNc2ccc(C(=O)OCc3ccccc3)cc2)=C1,0,0,0,67,0
CN(C)S(=O)(=O)c1cccc(NC(=S)Nc2cccc3cnccc23)c1,0,0,44,0,0
CCn1c(COc2c(C)cccc2C)nnc1SCC(=O)N1CCN(c2ccccc2)CC1,0,0,0,0,0
Cc1ccc(NS(=O)(=O)c2ccc3c(c2)n(C)c(=O)n3C)c(C)c1,0,0,0,0,0
C=CCc1cccc2cc(C(=O)O)c(=O)oc12,0,0,0,0,0
OC1(c2cccc(C(F)(F)F)c2)CCN(c2ncnc3c2[nH]c2ccc(F)cc23)CC1,0,0,47,0,0
CCc1ccc(S(=O)(=O)/N=C2\C=C(Nc3ccc(O)cc3)C(=O)c3ccccc32)cc1,89,90,-,-,88
COc1cc(C=NO)nc(-c2ccccn2)c1,86,84,0,0,79
CCN(CC)CCn1nc2c3c(cccc3c1=O)-c1ccccc1-2,0,77,0,0,73
CC(Oc1ccc(Cl)cc1Cl)c1nc(-c2ccc(NC(=O)c3cccnc3)cc2)no1 (centres undefined),0,0,0,0,0
CCCCCCCCNc1ncnc2[nH]ncc12,0,0,38,0,0
COc1cccc2c1C1COC3C4CC(C(=O)O)C(C(C2)N13)N4C (centres undefined),0,88,0,0,0
COCc1[nH]nc2c1C(c1ccccc1)N(Cc1ccccc1)C2=O (centres undefined),-,-,0,0,-
Cn1nnnc1N=N/C(=N/Nc1ccccc1)c1ccccc1,81,0,0,0,76
O=C(Sc1cccc2cccnc12)c1ccccc1Br,0,0,0,0,0
CC1=C(C(=O)OCc2ccc3c(c2)OCO3)C(c2ccccc2)NC(=O)N1 (centres undefined),70,0,0,54,71
c1ccc(Nc2ncnc3sccc23)cc1,0,0,0,0,0
CC(=O)N(C)C1=C(N2CCOCC2)C(=O)c2ccccc2C1=O,87,100,-,-,85
O=C(NCc1ccccc1)[C@H]1CCCN1C(=O)[C@H]1CCCN1C(=O)c1cccc(F)c1,-,-,0,0,-
O=C(CN1C(=O)c2ccccc2S1(=O)=O)c1cccc(Br)c1,0,0,0,0,0
C=CCCC1CN(Cc2ccc(OC)cc2)S(=O)(=O)c2c(Oc3ccc(OC)cc3)cccc2O1 (centres undefined),-,-,0,0,-
Cc1ccc(NCCN(C)C)c2c(=O)c3cc(O)ccc3sc12,0,0,0,0,64
COC(=O)c1ccc2nc(NC(=O)CSCC(=O)OCC(=O)c3ccccc3)sc2c1,0,0,0,0,0
SMILES,SRC3 inh,NR5A2 inv ag,NR2F2 inh,SRC2 inh,NCOA1 inh
O=C(CSc1nnc(-c2ccccn2)n1-c1ccccc1)c1ccc(Cl)c(Cl)c1,-,-,0,0,-
CC(=O)Nc1ccc(NC(=O)c2csc([C@H]3C[C@H](O)[C@@H](CO)O3)n2)cc1,0,0,0,0,0
CN1CCN(c2ccc3c(c2)Oc2ccccc2CN(Cc2cn(Cc4ccc(C(F)(F)F)cc4)nn2)S3(=O)=O)CC1,-,-,0,0,-
Cn1c(=O)c2cc(NC(=O)CCc3ccc(O)cc3)ccc2n1Cc1cccc(C(F)(F)F)c1,0,74,0,0,0
Cc1ccc(NC2=C/C(=N\S(=O)(=O)c3cccs3)c3ccccc3C2=O)c(C)c1,70,0,-,-,67
CCOC(=O)N1CCC(NC(=O)C2CCN(Cc3nc(-c4ccc(CC)cc4)oc3C)CC2)CC1,0,0,0,0,0
O=c1c(Br)ccc(Br)cc1Br,0,0,53,58,0
CCOC(=O)C(NCc1ccco1)(NC(=O)c1ccccc1)C(F)(F)F (centres undefined),0,0,0,0,0
COc1cccc(CNc2nc3cc(-c4cccc(OC)c4)sc3c(=O)n2C)c1,0,0,0,0,0
CN1CCCCC(NC(=O)c2ccc3ccccc3c2)C1=O (centres undefined),-,-,0,0,-
CCCN(C)C1CN(Cc2cn(Cc3cccc(C(F)(F)F)c3)nn2)S(=O)(=O)C1 (centres undefined),-,0,0,0,-
O=C(/C(=C/c1ccc(Cl)cc1)c1nc2ccccc2[nH]1)c1cccs1,62,0,-,-,0
CC(C)(C)OC(=O)N1Cc2ccccc2C[C@H]1C(=O)NCC(=O)Nc1ccc2c(c1)OCCO2,0,0,0,54,0
CCN(CC)S(=O)(=O)c1cc(C(=O)Nc2cccnc2)ccc1Cl,0,0,0,0,0
COC(=O)c1cc2c(c3c4cc(C)ccc4n(S(=O)(=O)c4ccc(OC)cc4)c13)C(=O)N(C)C2,-,-,0,0,-
O=C1C(Nc2ccc(O)cc2)=C/C(=N/S(=O)(=O)c2cccs2)c2ccccc21,90,86,78,71,88
O=C1/C(=C/c2cccnc2)CCc2c1[nH]c1ccccc21,0,0,0,0,0
O=C(NC1CCCC1)[C@@H]1CCCN1C(=O)[C@H](Cc1cccnc1)NC(=O)N1CCOCC1,-,-,0,0,-
Cc1ccc(Cl)cc1NC1=C/C(=N\S(=O)(=O)c2cccs2)c2ccccc2C1=O,85!,0,0,0,72!
CC1=C(C(=O)OCc2ccc3c(c2)OCO3)C(c2ccc(O)c([N+](=O)[O-])c2)NC(=O)N1 (centres undefined),0,0,0,56,0
CCc1ccc(S(=O)(=O)/N=C2/C=C(Sc3ncn[nH]3)C(=O)c3ccccc32)cc1,88,95,-,-,83
CCCCc1n(CC(=O)c2ccc(Cl)cc2)c2ccccc2[n+]1C,0,0,0,0,0
COc1cc(C=O)ccc1OCCCOc1ccccc1C(=O)O,0,0,0,60,0
CCCCCCCCN1C(=O)[C@@H](CC(=O)NCc2cccs2)C[C@@]2(C(=O)OC)C1=C[C@H](C(C)(C)C)O[C@@H]2C,-,-,0,0,-
Cc1cc(C(=O)N2CCN(c3ccccn3)CC2)no1,89,0,0,0,0
Cc1ccc(N(C(=O)CCl)C(C(=O)NC2CCCCC2)c2cccnc2)cc1C (centres undefined),-,-,0,63,-
O=C(O)c1ccc(NC2=C/C(=N/S(=O)(=O)c3cccs3)c3ccccc3C2=O)cc1,0,0,0,0,0
COc1ccc(CNC(=O)COC(=O)c2cc(-c3ccc(Cl)s3)nc3ccccc23)cc1,83,0,0,0,0
